In the library only some 3.2% were active in any assay of this set; here they are far more common.
TRb SRC2 PPI: qHTS for Inhibitors of the Interaction of Thyroid Hormone Receptor and Steroid Receptor Coregulator 2; Thyroid hormone receptor beta (Homo sapiens), P10828; TRbeta-SRC2 peptide binding, fluorescence polarization; receptor liganded with 1 µM T3; hit rate 0.065% among 280,000; Potency, µM (top dose mostly 106 µM), hits mostly inhibitors; note: nearly all actives have a fitted effect of over 50% in size
Target sequence (P10828 whole entry, looked up): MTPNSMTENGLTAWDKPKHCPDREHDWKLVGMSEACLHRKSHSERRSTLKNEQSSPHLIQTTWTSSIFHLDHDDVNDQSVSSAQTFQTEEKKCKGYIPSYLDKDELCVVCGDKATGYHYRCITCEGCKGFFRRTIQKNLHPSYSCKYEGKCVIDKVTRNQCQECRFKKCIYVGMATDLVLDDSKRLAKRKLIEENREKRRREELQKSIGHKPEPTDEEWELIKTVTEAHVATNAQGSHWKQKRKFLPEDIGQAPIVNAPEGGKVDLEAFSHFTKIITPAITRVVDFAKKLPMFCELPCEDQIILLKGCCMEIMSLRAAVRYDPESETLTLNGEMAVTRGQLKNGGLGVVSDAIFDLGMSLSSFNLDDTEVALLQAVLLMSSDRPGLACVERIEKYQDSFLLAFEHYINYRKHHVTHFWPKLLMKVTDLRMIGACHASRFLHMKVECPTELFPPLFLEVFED
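TRb LBD 0.6 uM + Texas Red SRC2 peptide 20 nM, 1 uM T3, Tris buffer w/ 5% DMSO; compound pinned, 5 h RT; FP read ex 555/em 632; normalized to unbound and bound controls.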
TexasRed fluor: Total Fluorescence Counterscreen for Inhibitors of the Interaction of Thyroid Hormone Receptor and Steroid Receptor Coregulator 2; AID 1479, 2009; hit rate 0.29% among 280,000; Potency, µM (doses to about 106 µM); TRb/SRC2 Texas Red total fluorescence interference; active = well fitted curve in either direction with a large enough effect; inconclusive = small, poorly fitted or top-dose-only effect
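Human TRβ ligand-binding domain (0.6 uM) and Texas Red SRC2 peptide (20 nM) in Tris buffer with 1 uM T3 and 5% DMSO were incubated with pinned compound for 5 hr at ambient temperature. Total fluorescence was computed as S + 2P (555/632 nm).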
GoLoco inh red: qHTS Assay for Inhibitors of RGS12 GoLoco Motif Activity (Red Fluorophore); Potency, µM (highest dose often 61.6 µM), usual class: inhibitors; Gai1:RGS12 GoLoco peptide FP, rhodamine, 10 min; hit rate 0.44% among 230,000; active = well fitted inhibition curve with a large enough effect, not every such curve was filed as active; inactive = no such curve, though single readings can be large or run the other way; note: nearly all actives have a fitted effect of over 30% in size
Tau ThT inhib: qHTS for Inhibitors of Tau Fibril Formation, Thioflavin T Binding; recombinant tau K18 P301L, heparin-induced fibrillization, ThT fluorescence; Potency, µM (titrated, usually from 57.4 µM), actives largely listed as inhibitors; hit rate 2.1% among 270,000; note: nearly all actives have a fitted effect of over 55% in size
Target sequence (P10636 561-689 P618L limits assumed): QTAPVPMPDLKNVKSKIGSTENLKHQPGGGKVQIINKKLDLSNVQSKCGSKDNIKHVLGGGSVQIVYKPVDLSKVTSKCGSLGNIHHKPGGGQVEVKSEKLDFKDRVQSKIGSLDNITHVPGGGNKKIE
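K18 P301L tau (15 uM + 0.24 uM Alexa 594-tagged), heparin 20 uM, NaOAc pH 7, 6 h 37 C; ThT 30 uM, 1 h RT, ex 450/em 510 nm.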
Tau fluor cs: Counterscreen qHTS for Inhibitors of Tau Fibril Formation, Fluorescence Polarization; hit rate 0.93% among 280,000; tau K18 P301L Alexa594 fluorescence, heparin fibrillization; Potency, µM (doses to about 57.7 µM); note: nearly all actives have a fitted effect of over 55% in size
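Human tau K18 P301L (15 uM unlabeled, 0.24 uM Alexa 594-labeled) in 100 mM sodium acetate pH 7 with 20 uM heparin, 6 hr at 37 C. ThT 30 uM added, 1 hr ambient; Alexa 594 FP and total fluorescence read at 555/632 nm.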
Tau fibril FP: qHTS for Inhibitors of Tau Fibril Formation, Fluorescence Polarization. K18 P301L tau heparin fibrillization, Alexa594 FP, 6 h. Potency, µM (doses to about 57.7 µM), actives largely listed as inhibitors. hit rate 0.39% among 280,000; note: nearly all actives have a fitted effect of over 55% in size
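K18 P301L tau (15 uM unlabeled/0.24 uM Alexa 594-labeled, final) + compound + heparin 20 uM final; 100 mM NaOAc pH 7; 6 hr 37 C; ThT 30 uM final added, 1 hr RT; FP ex 555/em 632 nm.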
Numbers stand for hits; 0 = inactive; ? = inconclusive; - = no result shown; [ ] = another dose, or the depositor's remark. Unless noted, calls come from the whole dose curve; as a rule, active = well fitted curve in the direction sought with a large enough effect; inconclusive = small, poorly fitted or top-dose-only effect, or another doubt; inactive = no such curve, though single readings can be large; an effect the other way counts as inactive or inconclusive.

SMILES | TRb SRC2 PPI | TexasRed fluor | GoLoco inh red | Tau ThT inhib | Tau fluor cs | Tau fibril FP
COc1cc2c(cc1OC)[C@H](C)N(CC1C(=O)O[C@@H]3C[C@@]4(C)CCC[C@H](C)[C@@]45OC5[C@H]13)CC2 (stereo partly specified) | 0 | 0 | 0 | ? | 0 | 0
COC(=O)c1ccc(Nc2ncnc3c2nc2n3CCCC2)cc1 | 0 | 18µM[quencher] | - | 0 | 0 | 0
COc1ccc(OC)c(Nc2nc3ccccc3nc2-n2nc(C)cc2C)c1 | 0 | 0 | - | 0 | 13µM[quencher] | ?
Cc1nc(NC(=O)c2ccccc2)sc1-c1csc(N)n1 | 0 | 0 | 0 | 13µM | ? | 0
Nc1nc(SCC(=O)c2ccc(Br)cc2)c2[nH]cnc2n1 | - | - | 0[14.2 µM] | - | - | -
COC(=O)C1=C[C@@H](C(=O)OC)C2C3=C(C(=O)[C@@]2(C)NC(=O)c2ccccc2)[C@H](C)n2c(=O)n(-c4ccccc4)c(=O)n2[C@@H]3C1 (stereo partly specified) | 0 | 0 | - | - | - | -
COc1ccc(-c2[nH]c(-c3ccc(F)cc3)nc2SCC(=O)NCc2ccco2)cc1OC | 0 | 0 | 0 | ? | ? | ?
N/N=C1/CC(=O)NC(=O)N1 | - | - | 0[14.2 µM] | - | - | -
CC(=O)c1ccccc1[N+](=O)[O-] | 0 | 0 | 0 | - | - | -
CCCCCCCCCCCCCCOS(=O)(=O)O | 0 | 0 | - | - | - | -
NC(=O)c1cc(N)ccc1N1CCCCC1 | 0 | 0 | 0 | 0 | 0 | 0
CC[C@@H](C)[C@H](NS(=O)(=O)c1cccc2ccccc12)C(=O)N[C@H](C=O)Cc1c[nH]c2ccccc12 | 0 | 0 | 0 | ? | ? | 0
O=S(=O)(Nc1cc(Sc2cccc3cccnc23)c(O)c2ccccc12)c1ccccc1 | 0 | 0 | 0 | 16µM | 16µM[quencher] | ?
O=S(=O)(c1cccs1)N1CN(Cc2ccc(Cl)cc2)c2nc3ccccc3nc21 | 0 | 0 | 0 | 0 | 0 | 0
CN(C)c1ccc(C(=C2C=CC(=[N+](C)C)C=C2)c2c(O)c(S(=O)(=O)O)cc3cc(S(=O)(=O)O)ccc23)cc1 | - | - | 0[14.2 µM] | - | - | -
C=CCn1c(-c2cc3cccc(OC)c3o2)n[nH]c1=S | 0 | 0 | 0 | ? | 0 | 0
COC(=O)C1C(O)C(C)C(O)C(C)(O)/C=C\C=C(/C)C(=O)Nc2c(C)c(OC(C)=O)c3c(c2O)C(=O)C(C)=C2OCOC(=C23)/C(C)=C/C(C)(O)C(O)C(C)C1O (stereo unspecified) | 0 | 0 | 0 | - | 4µM[quencher] | ?
COc1ccc(-c2nc(SCC(=O)NC3CCCC3)c(-c3ccc(F)cc3)[nH]2)cc1 | 0 | 0 | - | ? | 14µM[quencher] | 0
O=C(CSc1cccc2cccnc12)N/N=C/c1ccc(O)cc1 | 0 | 0 | 0 | ? | 0 | 0
COc1ccc(Nc2oc(COc3ccc(Cl)cc3)nc2C#N)cc1 | 0 | 0 | 0 | ? | 20µM[quencher] | 0
O=C1C=C[C@@H](O)[C@H]2[C@@H]3C(=O)N(c4cccc(Oc5ccccc5)c4)C(=O)[C@@H]3CC[C@H]12 | 0[11.2 µM] | 0[11.2 µM] | - | 0[11.5 µM] | 0[11.6 µM] | 0[11.6 µM]
COc1ccccc1CC(=O)Nc1ccc2nc(Nc3cccc(Cl)c3)cc(C)c2c1 | 0 | 0 | - | ? | 3.98µM[quencher] | ?
CCOC(=O)COc1ccccc1C1C(C(=O)OC)=C(C)NC2=C1C(=O)c1ccccc12 (stereo unspecified) | 0 | 0 | - | 14µM | 14µM[quencher] | 0
Cn1nc(C(F)(F)F)c2cc(C(=O)Nc3ccc(C(F)(F)F)cc3)sc21 | 0 | 0 | 0 | - | ? | 28µM
S=c1[nH]c(-c2ccccc2)cn1/N=C/c1cccc2ccccc12 | 0 | 0 | 0 | 3.5µM | ? | 0
SMILES | TRb SRC2 PPI | TexasRed fluor | GoLoco inh red | Tau ThT inhib | Tau fluor cs | Tau fibril FP
COc1cc(N/N=C(\C)c2ccc(O)c(C)c2)nc(-c2ccccc2)n1 | 0 | 0 | 0 | ? | 8.9µM[quencher] | ?
CN1CCc2cc(O)c(O)cc2C1Cc1ccc(O)c(O)c1 (stereo unspecified) | 0 | 0 | - | - | - | -
COc1ccc(OC)c(NC(=O)CSc2ccc(-c3sc(C)nc3C)nn2)c1 | 0 | 0 | - | ? | 0 | 0
COC(=O)c1c(-c2cccs2)csc1NC(=O)c1cccnc1 | 0 | 0 | 0 | 0 | 0 | 0
COc1ccc(NC(=O)CSc2nc(-c3cc(OC)c(OC)c(OC)c3)[nH]c2-c2ccc(F)cc2)cc1 | 0 | 0 | - | ? | 7.1µM[quencher] | 0
CCCCCCCCCCCCCCOc1ccc(C(=O)O)o1 | 0 | 0 | - | - | - | -
C=CCn1c(SCC(=O)NCCCC)nc2scc(-c3ccco3)c2c1=O | 0 | 0 | 0 | ? | 0 | 0
Cc1cc(C)n(CC(O)Cn2c3ccc(Cl)cc3c3cc(Cl)ccc32)c(=O)n1 (stereo unspecified) | 0 | 0 | 0 | 0 | 0 | 0
O=C(N/N=C/c1c[nH]c2ccc(Br)cc12)c1ccc2c(c1)OCO2 | 0 | 0 | 0 | ? | 18µM[quencher] | ?
COC(=O)c1cnc(N2CCN(c3ccc(OC)cc3)CC2)c2ccccc12 | 0 | 0 | - | 11µM | ? | 0
O=C1C(NS(=O)(=O)c2cccs2)=C(N2CCN(Cc3ccccc3)CC2)C(=O)c2ccccc21 | 0 | 0 | 0 | 16µM | ? | 0
CCNc1ncc2nc(C)c(=O)n(C3CC3)c2n1 | - | - | 0 | - | - | -
Nc1scc2c(C(=O)N/N=C/c3ccc(Cl)cc3)nn(-c3ccccc3)c(=O)c12 | 0 | 0 | 0 | 11µM | ? | ?
CC[n+]1c(/C=C/N(C)c2ccccc2)oc2ccccc21 | 0 | 0 | - | 0 | 0 | 0
CC1=NN(c2ccccc2)C(=O)/C1=C\C=C\c1ccccc1 | 0 | 0 | 0 | 28µM | ? | ?
C=CCOC(=O)C(C(C)=O)C(NC(=O)OC)c1cccc(F)c1 (stereo unspecified) | 0[11.2 µM] | ? | - | 0[11.5 µM] | 0[11.6 µM] | 0[11.6 µM]
CC(C)CN(c1ccccc1)S(=O)(=O)c1nnc(NC(=O)C2CCCCC2)s1 | 0 | 4.5µM[quencher] | - | ? | 0 | 0
Nc1c(C(=O)c2ccccc2)sc(Nc2ccc(Cl)c(Cl)c2)c1C(=O)Nc1ccccc1 | 0 | 0 | - | 20µM | ? | 0
CC(=O)Nc1ccc(Nc2nc(-c3ccccc3)nc3ccccc23)cc1 | 0 | 0 | 0 | ? | 14µM[quencher] | 0
O=C(NCc1ccc(-c2nc3ccccc3s2)cc1)c1ccco1 | 0 | 0.0006µM[quencher] | 0 | 0 | 0 | ?
Nc1ccc(N2CCN(c3ncc(C(F)(F)F)cc3Cl)CC2)c(C(F)(F)F)c1 | 0 | 0 | - | 20µM | 10µM[quencher] | ?
CC(=O)OC[C@@]12C(=O)[C@@H](O)[C@@H](C)[C@]3(C[C@@H](c4ccoc4)O[C@@H]3OC(C)=O)[C@H]1CCC[C@]21CO1 | 0 | 0 | 0 | 0 | 0 | 0
Cc1cccc(N2CCN(C(=O)Cn3sc4nc(C)cc(C)c4c3=O)CC2C)c1 (stereo unspecified) | 0 | 0 | 1.4µM | 13µM | 0 | ?

Assay outcomes deposited in PubChem BioAssay by National Center for Advancing Translational Sciences (NCATS).
